According to PubChem BioAssay (NCI):
The panel holds about 83,000 compounds, 20% with a hit somewhere; the sample as a whole holds those more often.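 Negative percent growth values reflect cell death: -40 means 40% of the cells present at the start died, and -100 means all died.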 Values without a mark were called inactive. The source made the active and inactive calls. Rule for the calls: active = growth percent below 10; inactive = the rest.

Tests used:
Assay in all cases: NCI-60 one-dose screen, 48 h (100 = growth as untreated, 0 = no growth, -100 = all killed)
Conditions in all cases: 10 µM unless noted
T-47D breast = system: T-47D breast
BT-549 breast = system: BT-549 breast
MDA-MB-435 melanoma = system: MDA-MB-435 melanoma
SW-620 colon = system: SW-620 colon
MCF7 breast = system: MCF7 breast
HCT-116 colon = system: HCT-116 colon
HCC-2998 colon = system: HCC-2998 colon
KM12 colon = system: KM12 colon

Cc1cccc(Cl)c1NC(=O)c1ccc2nc(NC(=O)NCCN(C)C)sc2c1
growth (T-47D breast): 88.1%
growth (BT-549 breast): 82.1%
growth (MDA-MB-435 melanoma): 47%
growth (SW-620 colon): 103%
growth (MCF7 breast): 48.9%
growth (HCT-116 colon): 92.1%
growth (HCC-2998 colon): 105%
growth (KM12 colon): 97.1%

CS(=O)(=O)C1=CN(CCO)C(=O)N2CCCN=C12
growth (T-47D breast): 102%
growth (BT-549 breast): 102%
growth (MDA-MB-435 melanoma): 102%
growth (SW-620 colon): 93.4%
growth (MCF7 breast): 104%
growth (HCT-116 colon): 97%
growth (HCC-2998 colon): 98.6%
growth (KM12 colon): 105%

CC(C)(C)c1cc(-c2nc3ccc(N4CCN(S(C)(=O)=O)CC4)cc3[nH]2)cc(C(C)(C)C)c1O
growth (T-47D breast): 76.6%
growth (BT-549 breast): 102%
growth (MDA-MB-435 melanoma): 94%
growth (SW-620 colon): 97.2%
growth (MCF7 breast): 76.4%
growth (HCT-116 colon): 81.7%
growth (HCC-2998 colon): 103%
growth (KM12 colon): 27.6%

CCOC(=O)c1cnc2ccccc2c1Cl
growth (T-47D breast): 102%
growth (BT-549 breast): 112%
growth (MDA-MB-435 melanoma): 98.9%
growth (SW-620 colon): 90.9%
growth (MCF7 breast): 99.1%
growth (HCT-116 colon): 95.7%
growth (HCC-2998 colon): 98.4%
growth (KM12 colon): 101%

N#Cc1cccc(-c2c(-c3ccc4ccccc4c3)oc3ccccc3c2=O)c1
growth (T-47D breast): 45.1%
growth (BT-549 breast): 34.1%
growth (MDA-MB-435 melanoma): -26.8% (active)
growth (SW-620 colon): 14.6%
growth (MCF7 breast): 20.3%
growth (HCT-116 colon): 12.4%
growth (HCC-2998 colon): 68.8%
growth (KM12 colon): 25.9%

COc1cc(CNC(=O)CCCC/C=C/C(C)C)ccc1OCc1nnc(Nc2ccc([N+](=O)[O-])cc2)o1
growth (T-47D breast): 48.6%
growth (BT-549 breast): 108%
growth (MDA-MB-435 melanoma): 71.9%
growth (SW-620 colon): 67.3%
growth (MCF7 breast): 55.2%
growth (HCT-116 colon): 24.6%
growth (HCC-2998 colon): 83.6%
growth (KM12 colon): 71.6%

O=C(c1ccc(Cl)cc1)N1CCN(c2ccnc3cc(Cl)ccc23)CC1
growth (T-47D breast): 58%
growth (BT-549 breast): 106%
growth (MDA-MB-435 melanoma): 97.5%
growth (SW-620 colon): 104%
growth (MCF7 breast): 83.7%
growth (HCT-116 colon): 81.5%
growth (HCC-2998 colon): 108%
growth (KM12 colon): 94.9%

Clc1ccc2c(c1)N(c1ncnc3ccc(-c4cnc5[nH]ncc5c4)cc13)CC2
growth (T-47D breast): 0.466% (active)
growth (BT-549 breast): 22.6%
growth (MDA-MB-435 melanoma): 31.1%
growth (SW-620 colon): 47.4%
growth (MCF7 breast): 18.2%
growth (HCT-116 colon): 35.8%
growth (HCC-2998 colon): 36.6%
growth (KM12 colon): 36.4%

Cc1ccc2c3c(c(=O)[nH]c2c1)C1(C(C#N)=C(N)O3)c2cc(Br)ccc2-c2ccc(Br)cc21
growth (T-47D breast): -29.6% (active)
growth (BT-549 breast): 61.8%
growth (MDA-MB-435 melanoma): 42.8%
growth (SW-620 colon): -36.5% (active)
growth (MCF7 breast): -42.6% (active)
growth (HCT-116 colon): 10%
growth (HCC-2998 colon): -4.73% (active)
growth (KM12 colon): 6.52% (active)

CCCC(=O)NC(c1ccc2c(c1)OCO2)c1ccc2cccnc2c1O (stereo not given)
growth (T-47D breast): 19.8%
growth (BT-549 breast): 34.6%
growth (MDA-MB-435 melanoma): 26.9%
growth (SW-620 colon): 25.7%
growth (MCF7 breast): 5.86% (active)
growth (HCT-116 colon): 11.8%
growth (HCC-2998 colon): 38%
growth (KM12 colon): 30.6%

Brc1c2c(c(Br)c3ccccc13)CCCC2
growth (T-47D breast): 84.4%
growth (BT-549 breast): 112%
growth (MDA-MB-435 melanoma): 111%
growth (SW-620 colon): 103%
growth (MCF7 breast): 96%
growth (HCT-116 colon): 91.4%
growth (HCC-2998 colon): 110%
growth (KM12 colon): 102%

C=C1C(=O)O[C@H]2[C@H]1CC/C(COC(=O)NCc1ccc(Cn3c(=O)sn(CCI)c3=O)cc1)=C\CC[C@@]1(C)O[C@@H]21
growth (T-47D breast): 27.1%
growth (BT-549 breast): 69.8%
growth (MDA-MB-435 melanoma): 57.1%
growth (SW-620 colon): -2.89% (active)
growth (MCF7 breast): 24.7%
growth (HCT-116 colon): 20%
growth (HCC-2998 colon): 107%
growth (KM12 colon): 91.5%

Cc1nc2c(=O)[nH]c(SCC(=O)Nc3cccc(F)c3)nc2[nH]c1=O
growth (T-47D breast): 97.1%
growth (BT-549 breast): 104%
growth (MDA-MB-435 melanoma): 103%
growth (SW-620 colon): 101%
growth (MCF7 breast): 92.7%
growth (HCT-116 colon): 103%
growth (HCC-2998 colon): 104%
growth (KM12 colon): 105%

C/C(=C(/c1ccc(Cl)cc1)c1ccc(OCCN2CCCC2)cc1)c1ccc(Cl)cc1
growth (T-47D breast): 59.5%
growth (BT-549 breast): 96.5%
growth (MDA-MB-435 melanoma): 89.6%
growth (SW-620 colon): 54.6%
growth (MCF7 breast): 34.1%
growth (HCT-116 colon): 50.4%
growth (HCC-2998 colon): 102%
growth (KM12 colon): 52.4%

O=C(O)c1ccc(-n2cc(/C=N/Nc3ccc(F)cc3)c(-c3cc4ccccc4oc3=O)n2)cc1
growth (T-47D breast): 63.7%
growth (BT-549 breast): 80%
growth (MDA-MB-435 melanoma): 77.5%
growth (SW-620 colon): 64.5%
growth (MCF7 breast): 66.1%
growth (HCT-116 colon): 56.5%
growth (HCC-2998 colon): 88.3%
growth (KM12 colon): 77.7%

CC(C)OC(=O)c1ccc2[nH]c(O)c(C(=Nc3ccc(N(C)C(=O)CN4CCN(C)CC4)cc3)c3ccccc3)c2c1
growth (T-47D breast): -47.7% (active)
growth (BT-549 breast): -78.8% (active)
growth (MDA-MB-435 melanoma): -92.6% (active)
growth (SW-620 colon): -64.6% (active)
growth (MCF7 breast): -65.5% (active)
growth (HCT-116 colon): -47.9% (active)
growth (HCC-2998 colon): -84.2% (active)
growth (KM12 colon): -43.2% (active)

COc1cc(-n2cc(-c3cc(O)c(C/C=C(\C)CCC=C(C)C)c(O)c3)nn2)cc2c1O[C@]1(C)CC[C@@H](O)C(C)(C)[C@H]1C2
growth (T-47D breast): 5.7% (active)
growth (BT-549 breast): 29%
growth (MDA-MB-435 melanoma): 16.6%
growth (SW-620 colon): 11.7%
growth (MCF7 breast): 7.25% (active)
growth (HCT-116 colon): 8.36% (active)
growth (HCC-2998 colon): 10.2%
growth (KM12 colon): 15.9%

COc1ccc(-c2cc(-c3ccc(Cl)cc3)c(C#N)c(=O)n2CCCCC(=O)Nc2ccccc2N)cc1
growth (T-47D breast): 37.5%
growth (BT-549 breast): 46.1%
growth (MDA-MB-435 melanoma): 39%
growth (SW-620 colon): 71.8%
growth (MCF7 breast): 41.6%
growth (HCT-116 colon): 24.4%
growth (HCC-2998 colon): 68.3%
growth (KM12 colon): 39.4%

O=C1c2c(c3c4ccc(Br)cc4oc3c3[nH]c4ccccc4c23)C(=O)N1O
growth (T-47D breast): 11.8%
growth (BT-549 breast): 27.6%
growth (MDA-MB-435 melanoma): 19.1%
growth (SW-620 colon): 37.3%
growth (MCF7 breast): 22.4%
growth (HCT-116 colon): 17.9%
growth (HCC-2998 colon): 66.9%
growth (KM12 colon): 17.1%

O=C(CCCCCCN1CC(=O)N2[C@H](c3cc(Br)cs3)c3[nH]c4ccccc4c3C[C@H]2C1=O)NO
growth (T-47D breast): 17.3%
growth (BT-549 breast): 68.1%
growth (MDA-MB-435 melanoma): 22.6%
growth (SW-620 colon): 8.76% (active)
growth (MCF7 breast): 33.2%
growth (HCT-116 colon): 13%
growth (HCC-2998 colon): 75.1%
growth (KM12 colon): 47.2%

COc1ccc(C(c2cc(OC)c(OC)c(OC)c2)N2CCN(c3ccccc3)CC2)cc1 (stereo not given)
growth (T-47D breast): 81.8%
growth (BT-549 breast): 93.6%
growth (MDA-MB-435 melanoma): 9.02% (active)
growth (SW-620 colon): 74.1%
growth (MCF7 breast): 72.8%
growth (HCT-116 colon): 62.8%
growth (HCC-2998 colon): 93.3%
growth (KM12 colon): 65.1%

O=C1c2cccnc2C(=O)c2c1c(C(=O)NCCCN1CCCCC1)c1ccccn21
growth (T-47D breast): -48.6% (active)
growth (BT-549 breast): 13.7%
growth (MDA-MB-435 melanoma): -80.5% (active)
growth (SW-620 colon): -66% (active)
growth (MCF7 breast): -49.5% (active)
growth (HCT-116 colon): -57.6% (active)
growth (HCC-2998 colon): -56.7% (active)
growth (KM12 colon): -17.8% (active)

CC(C)NC1CCC(Nc2ccnc3cc(Cl)ccc23)CC1 (stereo not given)
growth (T-47D breast): 80.3%
growth (BT-549 breast): 88.8%
growth (MDA-MB-435 melanoma): 96%
growth (SW-620 colon): 91.7%
growth (MCF7 breast): 93.3%
growth (HCT-116 colon): 76.6%
growth (HCC-2998 colon): 101%
growth (KM12 colon): 110%

CC(=O)[C@@H]1CCC=C2CC[C@]3(C)[C@@H](CC[C@@H]4[C@@]5(C)CCCNC(C)(C)[C@@H]5CC[C@]43C)[C@H]21
growth (T-47D breast): 33.9%
growth (BT-549 breast): 75.9%
growth (MDA-MB-435 melanoma): -71.1% (active)
growth (SW-620 colon): -58.9% (active)
growth (MCF7 breast): -72.9% (active)
growth (HCT-116 colon): -96.2% (active)
growth (HCC-2998 colon): -93.8% (active)
growth (KM12 colon): -79% (active)

CCCCCCCCn1ccc2cc(NC(=O)Cn3cc(CN4CCCCC4)nn3)ccc21
growth (T-47D breast): -14.1% (active)
growth (BT-549 breast): 71.6%
growth (MDA-MB-435 melanoma): -74.6% (active)
growth (SW-620 colon): -66.1% (active)
growth (MCF7 breast): 9.34% (active)
growth (HCT-116 colon): 2.64% (active)
growth (HCC-2998 colon): -70.4% (active)
growth (KM12 colon): 19%

CN1CCN(C(=O)OCc2ccc3c(Cl)cc(Cl)c(O)c3n2)CC1
growth (T-47D breast): 58.6%
growth (BT-549 breast): 87%
growth (MDA-MB-435 melanoma): 60.5%
growth (SW-620 colon): 52.4%
growth (MCF7 breast): 43.6%
growth (HCT-116 colon): 32.9%
growth (HCC-2998 colon): 74.4%
growth (KM12 colon): 48.7%

CC(=O)OC[C@]12CCC(C)(C)C[C@H]1[C@@]1(O)[C@H](O)C[C@@H]3[C@@]4(C)CCCNC(C)(C)[C@@H]4CC[C@@]3(C)[C@]1(C)CC2
growth (T-47D breast): 104%
growth (BT-549 breast): 111%
growth (MDA-MB-435 melanoma): 109%
growth (SW-620 colon): 109%
growth (MCF7 breast): 102%
growth (HCT-116 colon): 104%
growth (HCC-2998 colon): 109%
growth (KM12 colon): 113%

O=C(Cn1c2c(c3ccccc31)CCCC2)Nc1ccc(-c2nc3ccccc3s2)cc1
growth (T-47D breast): 80.1%
growth (BT-549 breast): 115%
growth (MDA-MB-435 melanoma): 104%
growth (SW-620 colon): 109%
growth (MCF7 breast): 30.8%
growth (HCT-116 colon): 125%
growth (HCC-2998 colon): 108%
growth (KM12 colon): 101%

COc1ccc(/C(C)=C(/c2ccc(OCCCN(C)C)cc2)c2ccc(OC(=O)Cc3ccccc3)cc2)cc1
growth (T-47D breast): 38.2%
growth (BT-549 breast): 76.5%
growth (MDA-MB-435 melanoma): 71.9%
growth (SW-620 colon): 91.8%
growth (MCF7 breast): 25.4%
growth (HCT-116 colon): 57.4%
growth (HCC-2998 colon): 86.7%
growth (KM12 colon): 73.9%

O=C1c2cc(Cl)ccc2S(=O)(=O)c2c(NCCCNCCO)nc3ccccc3c21
growth (T-47D breast): -60% (active)
growth (BT-549 breast): 21.7%
growth (MDA-MB-435 melanoma): 2.67% (active)
growth (SW-620 colon): -74.6% (active)
growth (MCF7 breast): -16.2% (active)
growth (HCT-116 colon): -78% (active)
growth (HCC-2998 colon): 78.5%
growth (KM12 colon): 20.1%
